In all, about 290,000 compounds went through this assay and about 3,000 (1%) were called active. The sample holds actives, similar compounds and a random draw of the others, so the mix is not that of the screen. Unmarked numbers belong to inactive results. No stated cut-off is given here; in the data, active means inhibition mostly above about 36% (no sharp cut-off); inactive means mostly below about 34%.

This experiment in a line: NOD1 signaling inhibitors, primary screen, cell-based, luminescence, uHTS (AID 1578).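 Further: HEK-293T reporter cells stimulated with the NOD1 agonist gamma-tri-DAP.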 Particulars: NOD1-driven NF-kB luciferase reporter cells, at 4 µM, stronger effect = higher value.
With `c1ccc(COc2cccc(CNCc3cccnc3)c2)cc1`, the inhibition is -20%. For `Nc1nc(-c2ccccc2)c(N=Nc2ccc(Cl)cc2)s1` the value was 14.5%. With `Cc1nn(CC(=O)N2CCN(C)CC2)c(=O)c2c1sc1ccccc12` the figure was -7.7%; with `C=CCc1cc(S(=O)(=O)c2ccc(O)c(CC=C)c2)ccc1O`, 47.4% (active); with `Cc1ccc(Cn2nc(C)c(NC(=O)CCCn3nc([N+](=O)[O-])c(Cl)c3C)c2C)cc1`, -25.5%. On to `CCOC(=O)/C(C#N)=C/c1c(N2CCCCCC2)nc2ccccn2c1=O`, for which the inhibition was 0.9%. In the case of `Cc1ccccc1Cn1c(C)nc2ccc([N+](=O)[O-])cc2c1=O`, the inhibition was -19.5%. With `Cc1ccc2c(N)c(C)ccc2c1` the figure was -4.1%; with `CS(=O)(=O)N(CC(=O)NCC1CCCO1)c1cccc([N+](=O)[O-])c1` (stereo not drawn), -15%. On to `O=C(NCc1cccnc1)C1CCCN(S(=O)(=O)c2cccc3nsnc23)C1` (stereo not drawn), for which the inhibition was -7.8%. As for `Cc1oc(-c2cccs2)nc1CS(=O)CC(=O)NCc1ccc2c(c1)OCO2` (stereo not drawn), the inhibition is 1.1%. For `CCC(=O)Nc1nc2nc(-c3ccccc3)cc(=O)n2[nH]1` the value was 0.3%; for `CC(C)c1ccc(/C=N/NC(=O)CC(=O)NCc2ccccc2)cc1`, -41.2%. On to `COCCCNC(=S)Nc1cc2oc3ccccc3c2cc1OC`, for which the inhibition is 5.2%. For `COc1ccc(-c2onc(C)c2C)cc1S(=O)(=O)NCCc1ccco1` the value was 2.5%; for `COCCN(Cc1cc2cc3c(cc2nc1Cl)OCO3)C(C)=O`, 6.5%. As to `COc1ccc(OCc2nnc(SCC(=O)NC3CCCCC3)o2)cc1`, the inhibition was -22.6%. With `O=C(O)c1cccc(C(=O)c2cccc(C(=O)O)c2)c1` the figure was -26.4%; with `CCOC(=O)c1c(C)oc2c1c(C=NC1CCS(=O)(=O)C1)c(O)c1ccccc12` (stereo not drawn), 75.8% (active). For `CNC(=O)Cc1csc2ccc(Cl)cc12` the value was -7.2%; for `COC(=O)c1cc(C(=O)c2ccccc2)n2c(=O)/c(=C\N(C)C)sc12`, -11.3%. For `COc1ccc(C(=O)/C=C/C(=O)N(CC(=O)NC2CCCCC2)CC2CCCO2)c(O)c1` (stereo not drawn) the value was 68.4% (active). Take `O=C(O)c1cccc(Nc2ccnc(Nc3cccc(C(=O)O)c3)n2)c1`: the inhibition was 38.5% (active).

With `Cc1ccc(C(=O)Nc2nnc(S(=O)(=O)N3CCCCCC3)s2)cc1`, the inhibition is -23.3%. Consider `O=C(Nc1cccnc1Cl)c1ccc2c(Cl)c3c(nc2c1)CCC3`, for which the inhibition was -39.9%. With `Cc1cccc2c(N)c3c(nc12)CCCC3` (tested in a mixture with another compound) the figure was 53.2% (active); with `COc1ccc(NC(=O)c2cc3ccc4c5ccccc5[nH]c4c3cc2O)cc1`, -6.7%; with `CC1(C)Oc2nc3ccccc3n2/C1=C\C#N`, 42% (active).

`COc1ccc(C(=O)Nc2ccc(N3CCCCC3)cc2)cc1Br`: the inhibition was -49%. For `Cc1ccccc1NC(=O)c1ccc(Nc2c([N+](=O)[O-])cc([N+](=O)[O-])c3ccccc23)cc1` the value was 76.4% (active); for `CN1C(CC(=O)Nc2ccc(Br)cc2)c2ccccc2CC1(C)C` (stereo not drawn), 92.6% (active); for `Brc1c(CSc2nc3ccccc3o2)nc2ncccn12`, -66.9%.

For `CCn1c(SCC(=O)N/N=C(\C)c2ccco2)nnc1-c1ccccc1`, the inhibition was -25.7%. For `CCOc1cccc(N2C(=O)CC(NCc3ccc(S(N)(=O)=O)cc3)C2=O)c1` (stereo not drawn) the value was -9.2%; for `O=C(Nc1ccccc1C(F)(F)F)N1CCCCCC1`, -17.1%. Turning to `CC(C1CC1)N(Cc1ccccc1)C(=S)Nc1ccccc1Cl` (stereo not drawn), the inhibition is -9.7%. With `O=S(=O)(/N=C(/NC(=S)Nc1ccccc1)c1ccccc1)c1ccc(Cl)cc1` the figure was -32.1%; with `COC(=O)C1=C(C)Nc2c(c(=O)n(C)c(=O)n2C)C1c1ccc(C)cc1` (stereo not drawn), -27.5%; with `O=c1c2c(nc3cc(-c4ccc(F)cc4)[nH]n13)CCC2`, 62.6% (active). For `Cc1ccc2nc(/C(C#N)=C\c3ccc([N+](=O)[O-])o3)[nH]c2c1` the value was 0.5%. For `CCCC(=O)C1=C(O)C(C(=O)OC)C(C)(C)CC1=NC` (stereo not drawn) the value was 11.5%; for `CCC(C)(C)NC(=O)C(c1ccc(OC)cc1)N(Cc1ccc(OC)cc1)C(=O)CCC(=O)Nc1cc(C)on1` (stereo not drawn), -11.8%; for `Cc1nnc2n(c1=O)C(CS(=O)(=O)c1ccccc1)CS2` (stereo not drawn), 9.4%.

Turning to `COc1ccc(/C=C(\C#N)C(=O)NC(C)c2ccccc2)cc1O` (stereo not drawn), the inhibition was -1.1%. For `CCc1cc2c(=O)[nH]c(-c3ccncc3)nc2s1` the value was 29.8%; for `O=C(NC(c1ccccc1)c1ccccc1)c1cccc(S(=O)(=O)NCc2ccccc2)c1`, -4.9%; for `O=[N+]([O-])c1ccc(/C=[N+](\[O-])[C@@H]2CCCC[C@@H]2/[N+]([O-])=C/c2ccc([N+](=O)[O-])o2)o1`, -2%. With `COc1cc(/C=C(/C(=O)c2cccs2)c2nc3ccccc3[nH]2)cc(OC)c1O` the figure was 98.8% (active); with `CC(=O)CSc1ccc(-c2nc3cc(C)c(C)cc3[nH]2)cn1`, 58.4% (active). In the case of `COc1ccc(S(=O)(=O)Nc2nc3ccccc3nc2Nc2ccc3c(c2)OCO3)cc1`, the inhibition is 7%. For `Cn1c(=O)n(C)c2cc(NC(=O)c3ccccc3NS(C)(=O)=O)ccc21` the value was 44.4%; for `Nc1ccc(S(=O)(=O)Nc2nccc(/C=C/c3ccc(Cl)cc3)n2)cc1`, 22.2%; for `CN(C(=S)NC(=O)/C=C/c1ccc(F)cc1)C1CCCCC1`, -22.9%. For `c1coc(CNc2nc3ccccc3n2CCN2CCOCC2)c1` the value was 43.1% (active); for `Nc1cc(-c2ccc(Br)cc2)nc2cc(-c3ccccc3)nn12`, -10.5%; for `O=C(CCCN1C(=O)/C(=C\c2cccs2)SC1=S)Nc1ccccn1`, 4.3%. As for `C/C(=N\NC(=O)c1c(Br)cnn1C)c1ccc(NC(=O)c2ccc(F)cc2)cc1`, the inhibition is -45.8%. As to `COc1cccc2c1C(CO)N1C(C#N)C3CC(C(=O)O)C(C1C2)N3C` (stereo not drawn), the inhibition was 102% (active). For `Cc1cccc(/C=C/C(=O)c2ccc(NC3=NCCCS3)cc2)c1` the value was 32.1%. For the compound `CN1/C(=C\C(=O)C[n+]2cccc(C(N)=O)c2)C(C)(C)c2ccccc21`, the inhibition was 7.7%. `O=C(CCCN1C(=O)/C(=C\c2cccs2)SC1=S)Nc1cc([N+](=O)[O-])ccc1O`: the inhibition is 26.3%. As for `COc1ccccc1Oc1nc(-c2ccccc2)cc(C)c1S(C)(=O)=O`, the inhibition was -16.2%. `Clc1ccc(CNCC2CCCO2)cc1` (stereo not drawn): the inhibition was 5.9%.

These data come from PubChem BioAssay AID1578 (Sanford-Burnham Center for Chemical Genomics, 2009).
